# Screens: PubChem, several laboratories
# Vc quorum ag: inducers of Vibrio cholerae quorum light production without autoinducers, primary screen, BH1578 luxS cqsA deficient, single point. V. cholerae BH1578 lux reporter, luminescence, 6 h. activation, % at 18.7 µM. hit rate 0.16% among 350,000; in the data active = activation mostly above about 9.7%, no sharp cut-off
# GDH-TPI counter-1: GDH-TPI coupling enzyme inhibitors, primary screen, artefact control for M. tuberculosis FBA inhibitor project, biochemical, absorbance, full deck; hit rate 1.2% among 360,000; inhibition, % at 4.8 µM; GDH-TPI coupled enzyme counterscreen, NADH absorbance
# CCHF vOTU inh: CCHFV vOTU protease inhibitors, primary screen, biochemical, Pep-AMC substrate, fluorescence; Crimean-Congo hemorrhagic fever virus L polyprotein viral ovarian tumor (vOTU) protease …; inhibition, % at 11.5 µM; hit rate 0.55% among 370,000; AID 651958, 2012
# Mtb FBA inh: Mtb FBA enzyme inhibitors, primary screen, biochemical, fluorescence, strain H37Rv. Fructose-bisphosphate aldolase (Mycobacterium tuberculosis (strain ATCC 25618 / H37Rv)), …. purified M. tuberculosis FBA, fluorescence read-out. inhibition, % at 1 µM. hit rate 2.3% among 360,000; in the data active = inhibition above about 27%
# Target sequence (P9WQA3 whole entry, looked up): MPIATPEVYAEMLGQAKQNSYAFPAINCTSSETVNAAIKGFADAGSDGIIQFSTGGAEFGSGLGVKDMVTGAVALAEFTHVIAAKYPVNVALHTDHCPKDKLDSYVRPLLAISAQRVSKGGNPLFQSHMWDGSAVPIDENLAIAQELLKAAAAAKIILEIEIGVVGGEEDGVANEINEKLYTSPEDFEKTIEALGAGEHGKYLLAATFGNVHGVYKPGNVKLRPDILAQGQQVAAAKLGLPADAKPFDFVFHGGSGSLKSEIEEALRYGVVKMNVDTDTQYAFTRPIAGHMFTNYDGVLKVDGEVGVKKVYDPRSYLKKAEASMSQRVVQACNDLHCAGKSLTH
# Mtb FBA confirm: M. tuberculosis aldolase blockers, biochemical, fluorescence, strain H37Rv, confirmation. purified M. tuberculosis FBA, fluorescence read-out. inhibition, % at 1 µM. AID 651616, 2012. hit rate 78% among 5,600. shares compounds with Mtb FBA inh; in the data active = inhibition above about 27%
# GDH-TPI counter-2: GDH-TPI coupling enzyme inhibitors, artefact control for M. tuberculosis FBA inhibitor project, biochemical, fluorescence, high throughput; shares compounds with Mtb FBA inh; GDH-TPI coupled enzyme counterscreen; inhibition, % at 1 µM; hit rate 81% among 5,600; in the data active = inhibition above about 10%
# GDH-TPI dose: GDH-TPI coupling enzyme inhibitors, dose response, artefact control for M. tuberculosis FBA inhibitor project, biochemical, fluorescence, IC50. shares compounds with Mtb FBA inh. GDH-TPI coupled enzyme assay, artifact counterscreen. IC50, µM. hit rate 79% among 170. AID 652145, 2013; call rule not given here
# A number is an active result; - = inactive; . = no result given; + = active, no number. Sampled rows, rich in hits. Any-hit rate of the full collection: about 3.9%. Rule as the data show it, unless noted: active = inhibition above about 30%; inactive = the rest.
SMILES,Vc quorum ag,GDH-TPI counter-1,CCHF vOTU inh,Mtb FBA inh,Mtb FBA confirm,GDH-TPI counter-2,others
COc1cccc2sc3cc(C#Cc4ccccn4)ccc3c(=O)c12,-,-,-,-,.,.,
O=C1CCN(Cc2ccccc2)CCN1CCO,-,-,-,-,.,.,
O=C(Nc1cccc([N+](=O)[O-])c1)c1[nH]ncc1Cl,-,-,-,-,.,.,
COCCNC(=O)/C(C#N)=C/c1c(N2CCCCCC2)nc2ccccn2c1=O,-,-,-,87,45,47,
Cc1nc(Nc2ccc(S(=O)(=O)N3CCCCC3C)cc2)c2nnn(Cc3ccccc3)c2n1 (stereo not drawn),-,-,-,-,.,.,
COC(=O)c1ccccc1NC1CC(=O)N(c2c(C)cccc2C)C1=O (stereo not drawn),-,-,-,89,+,+,
CC1CN(Cc2c(O)ccc3c(=O)c(-c4ccccc4Cl)coc23)CC(C)O1 (stereo not drawn),-,-,-,57,105,87,
COc1ccc(-c2c(C)oc3c(CN4CCN(C)CC4)c(O)ccc3c2=O)cc1,-,-,-,102,63,40,
CCOc1ccc(/C=N/NC(=S)NC2CC3CC2C2C=CCC32)cc1 (stereo not drawn),-,-,-,-,.,.,
Cc1c(Cc2ccccc2)c(=O)oc2cc(OCC(=O)NCC3CCC(C(=O)O)CC3)ccc12 (stereo not drawn),-,34,-,104,-,-,
CCCc1nc2cc3c(cc2[nH]1)n(C)c(=O)n3C,-,-,-,-,.,.,
CCCc1cc(=O)oc2cc(C)cc(OCC(=O)NCC(O)c3ccccc3)c12 (stereo not drawn),-,-,-,61,161,151,
COc1ccc(C(=O)O)cc1S(=O)(=O)N1CCSCC1,-,-,-,-,.,.,
Cc1cc(C)n(-c2nc(NCc3cccnc3)c3c4c(sc3n2)COC(C)(C)C4)n1,-,-,-,63,81,63,
O=C(COC(=O)c1ccccc1NCCO)NCC1CCCCC1,-,-,-,71.2,100.5,75.6,
O=c1c(Oc2ccccc2Br)c(C(F)(F)F)oc2c(CN3CCCC3)c(O)ccc12,-,-,-,-,.,.,
Cc1ccc(-c2nc3ncccc3o2)cc1NC(=O)C(C)C,-,-,-,55.4,-,-,
COc1ccc(CNC(=S)Nc2ccc3nc(N4CCOCC4)cc(C)c3c2)cc1,-,-,-,31,33,28,
C=CCN(c1ccccc1)S(=O)(=O)c1cccc(C(=O)O)c1,-,-,-,54,199,189,
COc1ccc(NC(=O)C2CCCN2c2ccc(OC)c(OC)c2)cc1OC (stereo not drawn),-,-,-,-,.,.,
COc1ccc(-c2cc3nc(-c4ccccc4)cc(N4CCN(C(=O)c5ccoc5)CC4)n3n2)cc1,-,-,-,56,48,36,
O=c1[nH]c2cc3c(cc2cc1CN(CC1CCCO1)S(=O)(=O)c1ccccc1)OCCO3 (stereo not drawn),-,-,-,28,-,-,
CCN(CC)c1ccc(C2C(C(=O)OCCOC(C)C)=C(C)NC3=C2C(=O)CCC3)cc1 (stereo not drawn),-,-,-,-,.,.,
O=C(Nc1ccc(OCc2ccccc2)cc1)c1cccc([N+](=O)[O-])c1,-,-,-,-,.,.,
Nc1nc2n(n1)C(c1cccs1)CC(c1ccccc1)N2 (stereo not drawn),-,-,-,69,101,81,
SMILES,Vc quorum ag,GDH-TPI counter-1,CCHF vOTU inh,Mtb FBA inh,Mtb FBA confirm,GDH-TPI counter-2,others
O=C(N/N=C\c1ccccc1)c1ccccc1-n1cccc1,-,-,-,-,.,.,
Fc1ccc2nc(Nc3nc4c(F)cccc4s3)sc2c1,-,-,-,35,-,-,
COCOc1ccc(-c2cc(=O)c3c(OCOC)cc(OCOC)cc3o2)cc1,-,-,.,64,106,64,
Cn1c(N)c(C(=O)COC(=O)COc2cccc(Br)c2)c(=O)n(C)c1=O,-,-,-,-,.,.,
Cc1cc(=O)oc2cc(Nc3ccccc3)ccc12,-,-,-,-,.,.,
Cc1nc(N2CCC(C)CC2)c2c(C)c(C(=O)Nc3ccc(C(F)(F)F)cc3)sc2n1,-,-,-,34,-,-,
CCCc1cc(=O)oc2cc(OCC(=O)NCc3ccccn3)ccc12,-,-,-,-,.,.,
Cc1ccc(F)c(C2C3C=CCC(c4cccc(-c5ccc(N(C)C)cc5)c4)C3C(=O)N2Cc2ccccc2)c1 (stereo not drawn),-,-,-,-,.,.,
O=C(O)c1cc(-c2ccccc2)n(-c2ccc(Cl)cc2Cl)n1,-,-,-,-,.,.,
COc1ccc(C(=O)COC(=O)c2cc3ccccc3oc2=O)c(OC)c1,-,-,-,-,.,.,
Cc1cccc(C)c1NC(=O)COc1ccc2c(C)c(Cc3ccccc3)c(=O)oc2c1,-,-,-,57,+,193,
O=C(N/N=C/c1cc2cc3c(cc2nc1Cl)OCCO3)c1ccccc1O,-,-,-,-,.,.,
CS(=O)(=O)c1ccc2nc(NC(=O)c3ccc(Cl)cc3)sc2c1,-,-,-,-,.,.,
COc1cc(NC(=O)c2cc(OC)c(OC)c(OC)c2)cc(-n2cnnn2)c1,-,-,-,-,.,.,
CCCC1(C2CCCC2)NC(=O)NC1=O (stereo not drawn),-,-,-,-,.,.,
COc1ccc(Cn2c(N)c(S(=O)(=O)c3cccs3)c3nc4ccccc4nc32)cc1,-,-,-,49,115,79,
CCCc1cc(=O)oc2cc(C)cc(OC(C)C(=O)NCCN3CCOCC3)c12 (stereo not drawn),-,-,-,61,54,43,
O=C(O)c1cccnc1SCc1cn2cc(Br)ccc2n1,-,-,-,-,.,.,
Cc1ccc(C)c(/C=N/n2cc(-c3ccccc3)[nH]c2=S)c1,-,-,-,43.4,+,+,
Cc1nn(Cc2ccccc2Cl)c2sc(C(=O)Nc3ccccc3N3CCOCC3)cc12,-,-,-,97.4,71.8,63.6,
